Some of the results follow. The true hit rate is not given.
Molecular target: furin, P09958
Experiment: furin cleavage Z-score vs untreated control; higher = more cleavage, active = 3.5 or more, inactive = 1 or less, 8 variable residues between constant flanks
How it was run: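 In 50 mM HEPES pH 7.5 with CaCl2 and NaCl, purified furin was incubated with bead-anchored 8-mer peptide–cDNA fusions at 1:10 enzyme:substrate in 0.01 ml. Incubation times were 7.5, 15 and 30 min. DNA set free by cleavage was adapter-tagged by PCR and sequenced, with read counts taken as abundance. Log counts relative to furin-free reactions, after lowess adjustment and median absolute deviation scaling, form the cleavage Z-score.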

Sequence of furin, P09958 (P09958 whole entry): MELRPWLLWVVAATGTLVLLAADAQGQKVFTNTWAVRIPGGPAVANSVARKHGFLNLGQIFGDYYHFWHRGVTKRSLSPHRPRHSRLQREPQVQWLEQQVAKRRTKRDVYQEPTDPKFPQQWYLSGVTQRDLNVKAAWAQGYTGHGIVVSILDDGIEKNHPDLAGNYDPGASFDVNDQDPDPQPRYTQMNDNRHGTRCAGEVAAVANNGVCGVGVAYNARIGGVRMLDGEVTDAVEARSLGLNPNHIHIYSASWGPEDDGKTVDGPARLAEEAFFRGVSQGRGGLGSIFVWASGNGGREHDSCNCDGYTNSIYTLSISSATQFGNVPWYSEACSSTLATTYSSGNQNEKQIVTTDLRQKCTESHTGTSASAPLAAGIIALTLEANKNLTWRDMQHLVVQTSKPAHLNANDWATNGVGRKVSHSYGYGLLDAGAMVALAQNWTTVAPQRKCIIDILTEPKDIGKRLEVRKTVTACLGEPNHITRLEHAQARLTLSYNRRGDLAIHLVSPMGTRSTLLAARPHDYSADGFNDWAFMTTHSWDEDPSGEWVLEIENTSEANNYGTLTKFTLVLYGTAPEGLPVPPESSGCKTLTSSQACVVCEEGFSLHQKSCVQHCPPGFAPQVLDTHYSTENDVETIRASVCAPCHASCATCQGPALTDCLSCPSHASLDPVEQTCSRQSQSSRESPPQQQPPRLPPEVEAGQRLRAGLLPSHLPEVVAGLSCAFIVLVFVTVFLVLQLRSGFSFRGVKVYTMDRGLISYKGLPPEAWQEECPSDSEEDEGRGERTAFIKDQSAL

Row | Sequence | furin cleavage Z-score (7.5 min) | furin cleavage Z-score (15 min) | furin cleavage Z-score (30 min)
1 | CAVVCCWMSYAGNASASA [HC107] | -0.895 (inactive) | 0.873 (inactive) | -1.73 (inactive)
2 | CASQPCSAHLAGNASASA [HC2502] | -0.0566 (inactive) | 0.435 (inactive) | 0.0846 (inactive)
3 | CARARRSASPAGNASASA [FS-2481] | 8.11 (active) | 8.29 (active) | 5.23 (active)
4 | CARARRGPSPAGNASASA [FS-2131] | -1.25 (inactive) | -0.123 (inactive) | -0.828 (inactive)
5 | CARHYKSASPAGNASASA [FS-1718] | -1.62 (inactive) | -1.27 (inactive) | -1.9 (inactive)
6 | CARARRGLRGAGNASASA [FS-1817] | 1.71 | 0.637 (inactive) | 3.32
7 | CARARRDAGPAGNASASA [FS-3150] | 10.1 (active) | 11.6 (active) | 7.77 (active)
8 | CARARRGGGSAGNASASA [FS-2645] | -0.34 (inactive) | -0.574 (inactive) | 0.0356 (inactive)
9 | CARARRDHFSAGNASASA [FS-2642] | 1.38 | 1.33 | 3.76 (active)
10 | CARARRGTSGAGNASASA [FS-2646] | 3.84 (active) | 5.25 (active) | 5.55 (active)
11 | CANTPCSAHLAGNASASA [HC2481] | -0.479 (inactive) | -0.245 (inactive) | 0.352 (inactive)
12 | CAMEECSWHLAGNASASA [HC1728] | -0.727 (inactive) | 1.63 | 1.16
13 | CAGNASRCWVAGNASASA [HC277] | -0.19 (inactive) | 0.165 (inactive) | -0.828 (inactive)
14 | CARARRGVEVAGNASASA [FS-2647] | 4.52 (active) | 5.87 (active) | 6.09 (active)
15 | CAQLPCEPEPAGNASASA [HC1240] | 0.775 (inactive) | -0.524 (inactive) | -0.783 (inactive)
16 | CAFFSVLIARAGNASASA [HC1585] | -2.48 (inactive) | -0.777 (inactive) | -0.815 (inactive)
17 | CAYLLRRRRNAGNASASA [FS-1620] | 5.7 (active) | 4.73 (active) | 3.09
18 | CAHLSRRRRNAGNASASA [FS-1007] | 11.1 (active) | 9.66 (active) | 7.89 (active)
19 | CAYLLPRRGPAGNASASA [HC178] | -0.496 (inactive) | -0.768 (inactive) | -0.313 (inactive)
20 | CAECTTPCSGAGNASASA [HC1144] | -0.495 (inactive) | -0.922 (inactive) | -0.582 (inactive)
21 | CAATSRKRRVAGNASASA [FS-1311] | 7.4 (active) | 11 (active) | 9.97 (active)
22 | CAAIIPDREVAGNASASA [HC1007] | -0.132 (inactive) | -0.083 (inactive) | -0.0846 (inactive)

Row | Sequence | furin cleavage Z-score (7.5 min) | furin cleavage Z-score (15 min) | furin cleavage Z-score (30 min)
23 | CARSVRKVIVAGNASASA [FS-3099] | 0.811 (inactive) | -1.26 (inactive) | 0.845 (inactive)
24 | CAEVVTSTRVAGNASASA [HC2233] | -0.495 (inactive) | 0.515 (inactive) | -0.63 (inactive)
25 | CAAIGRSRRVAGNASASA [FS-114] | 2.54 | 1.95 | 4.65 (active)
26 | CAITSCSSNVAGNASASA [HC1552] | 0.153 (inactive) | 0.128 (inactive) | 0.563 (inactive)
27 | CALSARRFRVAGNASASA [FS-1371] | 0.442 (inactive) | -0.766 (inactive) | 0.226 (inactive)
28 | CAKSVRKRRVAGNASASA [FS-603] | 10.7 (active) | 11.6 (active) | 9.56 (active)
29 | CADDDKIVGGAGNASASA [EK7] | -1.75 (inactive) | -1.15 (inactive) | -0.908 (inactive)
30 | CASTGFTKVCAGNASASA [HC439] | 0.727 (inactive) | -0.241 (inactive) | 0.58 (inactive)
31 | CAPISYANGSAGNASASA [HC396] | 0.358 (inactive) | -0.237 (inactive) | 0.768 (inactive)
32 | CACEECSQHLAGNASASA [HC1680] | -0.324 (inactive) | -2.23 (inactive) | -0.379 (inactive)
33 | CALNRRRRREAGNASASA [FS-355] | 12.7 (active) | 12.9 (active) | 8.21 (active)
34 | CALHGRRRREAGNASASA [FS-456] | 12.8 (active) | 11.9 (active) | 10.7 (active)
35 | CARDARRLKEAGNASASA [FS-2900] | 0.375 (inactive) | -1.38 (inactive) | -0.471 (inactive)
36 | CAVFARHLREAGNASASA [FS-921] | 5.03 (active) | 6.28 (active) | 4.54 (active)
37 | CARRNRRRREAGNASASA [FS-494] | 12 (active) | 13.6 (active) | 9.7 (active)
38 | CARFYRSRKKAGNASASA [FS-1707] | 0.676 (inactive) | 1.31 | 0.114 (inactive)
39 | CAVSAEEYVEAGNASASA [HC1203] | -1.9 (inactive) | 0.0508 (inactive) | 0.782 (inactive)
40 | CACCTTPCSGAGNASASA [HC1960] | -1.19 (inactive) | -0.424 (inactive) | -0.858 (inactive)
41 | CAWCLWWLQYAGNASASA [HC581] | -0.105 (inactive) | -0.224 (inactive) | -0.828 (inactive)
42 | CAWFGCTWMNAGNASASA [HC435] | -0.725 (inactive) | 1.68 | 1.37
43 | CATDFDQGWGAGNASASA [HC392] | -0.591 (inactive) | -2.3 (inactive) | -1.94 (inactive)

Source: the supplement of paper PMC3545927
